Test results reported in PubChem BioAssay (NCI).
This is part of a sample that, as a whole, favours compounds with a hit. Of some 79,000 tested, about 15% had one in any assay. Rule as the data show it: active = growth inhibition above about 70%; inactive = the rest.

Columns and labels:
[1] = NCI Yeast Anticancer Drug Screen. Data for the rad50 strain (AID 155);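 also: 0% = growth of vehicle-only cultures of the same strain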; conditions: S. cerevisiae rad50 strain growth inhibition; at 50.0 µM; active compounds read high
Summary of the method: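 Yeast carrying a defined DNA repair defect were exposed to test compounds, and growth was compared with vehicle-treated controls to give percent inhibition.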

[2] = NCI Yeast Anticancer Drug Screen. Data for the mec2-1 strain (AID 157); conditions: S. cerevisiae mec2-1 strain, at 50.0 µM, active compounds read high
Summary of the method: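 Mutant yeast (mec2-1) grown with compound; growth inhibition relative to vehicle control reported.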

[3] = NCI Yeast Anticancer Drug Screen. Data for the sgs1 mgt1 strain (AID 161);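 also: 0% = growth of cultures given vehicle only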; conditions: S. cerevisiae sgs1 mgt1 strain, at 50.0 µM, active compounds read high
Summary of the method: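 Growth of a repair-deficient yeast mutant was monitored after compound treatment and expressed as inhibition relative to vehicle-treated cultures.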

[4] = NCI Yeast Anticancer Drug Screen. Data for the cln2 rad14 strain (AID 165);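 also: 0% = growth equal to vehicle treated cultures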; conditions: S. cerevisiae cln2 rad14 strain, at 50.0 µM, active compounds read high
Summary of the method: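 Readout is yeast growth inhibition versus vehicle-treated controls, using a strain with cln2 and rad14 alterations exposed to compound.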

[5] = NCI Yeast Anticancer Drug Screen. Data for the bub3 strain (AID 167); conditions: S. cerevisiae bub3 mutant strain, at 50.0 µM, active compounds read high
Summary of the method: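 Compounds were applied to a genetically altered yeast strain carrying a cell-cycle control defect. Growth inhibition was scored against vehicle-treated controls.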

[6] = NCI Yeast Anticancer Drug Screen. Data for the mlh1 rad18 strain (AID 175); conditions: S. cerevisiae mlh1 rad18 strain growth inhibition; at 50.0 µM; active compounds read high
Summary of the method: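 Genetically defined yeast (DNA repair-deficient) exposed to compounds; growth inhibition determined relative to vehicle.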

Measured: growth inhibition

COC(=O)CSc1[nH]c2nc(C)nc(Nc3ccccc3)c2c1C#N
inactive: [1] -13.8% | [2] -19.2% | [3] -9.85% | [4] -6.75% | [5] -27.8% | [6] 16.1%

CCN(CC)c1ccc(/C=C2\CCc3ccc([N+](=O)[O-])cc3C2=O)cc1
inactive: [1] 1.95% | [2] -14.7% | [3] 6.2% | [4] -3.75% | [5] 3.8% | [6] -7.95%

O=C1NCCS(=O)(=O)N2CCC[C@@H]12
inactive: [1] 54.4% | [2] -20% | [3] 5.1% | [4] 21.4% | [5] -19.6% | [6] -14.9%

c1ccc(P(=Nc2cccc(N=P(c3ccccc3)(c3ccccc3)c3ccccc3)c2)(c2ccccc2)c2ccccc2)cc1
inactive: [1] 0.95% | [2] 6.9% | [3] 28.2% | [4] -2.6% | [5] 0.05% | [6] 6.6%

CC(=O)OC(C)C1CCCC1OC(C)=O (stereo not given)
inactive: [1] -3.95% | [2] 9.2% | [3] -9.95% | [4] 5.75% | [5] -15.1% | [6] -22.5%

O=S(=O)(c1ccccc1)C1CCCC1
inactive: [1] -12.2% | [2] 8.9% | [3] -1.85% | [4] -11.8% | [5] -6.7% | [6] -2.9%

C[C@]12C=CC(=O)C=C1[C@@H](F)C[C@H]1[C@@H]3CC[C@](O)(C(=O)CO)[C@@]3(C)C[C@H](O)[C@@]12F
inactive: [1] -11.9% | [2] -26.4% | [3] 4.8% | [4] 66.8% | [5] 2.85% | [6] -9.9%

Oc1ccc(Br)cc1C1Nc2ccccc2S1 (stereo not given)
inactive: [1] 0.65% | [2] 6.15% | [3] 0.4% | [4] -28.3% | [5] 5.15% | [6] -1.85%

CCCCCCCCN(c1ccc(C(=O)NC(CCC(=O)OCC)C(=O)OCC)cc1)S(=O)(=O)c1ccc(C)cc1 (stereo not given)
inactive: [1] -14.6% | [2] -4.5% | [3] -18.9% | [4] -24.6% | [5] -3.6% | [6] -12.2%

CCC1SC(N)=NC1c1ccccc1 (stereo not given)
inactive: [1] 22.2% | [2] 2.85% | [3] 31.9% | [4] 9.95% | [5] 14.1% | [6] 24.6%

Cn1c2ccccc2n2c(=O)c3c(c(C#N)c12)CCCC3
inactive: [1] -31.1% | [2] -35.2% | [3] -3.1% | [4] -0.35% | [5] -20.6% | [6] -21.7%

COc1ccc(C(=O)Cc2nc3nnc(N)n3nc2CC(=O)c2ccc(OC)cc2)cc1
inactive: [1] -9.35% | [2] 2.1% | [3] -0.75% | [4] -0.75% | [5] 16.4% | [6] 15.7%

CC(C)[Si](OC1=C(c2ccccc2)C(NC(=O)/C=C/c2ccc([N+](=O)[O-])cc2)CCC1)(C(C)C)C(C)C (stereo not given)
inactive: [1] 19.2% | [2] 4.15% | [3] -0.2% | [4] -6.7% | [5] -5.35% | [6] 29.9%

CC(C)COCC1COC2(OCC(C)(C)C2OC(=O)Nc2ccccc2)O1 (stereo not given)
inactive: [1] 5.55% | [2] -0.6% | [3] -12.4% | [4] -5.6% | [5] 5.95% | [6] 17.6%

Cc1cc(C(N)=O)c(C(N)=O)c(=O)[nH]1
inactive: [1] -13.1% | [2] 2% | [3] 0% | [4] -7.5% | [5] -14.2% | [6] 15.8%

O=C(O)c1c[n+]([O-])ccc1Cl
inactive: [1] 12.8% | [2] -0.9% | [3] -8% | [4] -42% | [5] -8.2% | [6] 27.1%

Nc1nc(N)c(-c2ccc(Cl)cc2)c(CCC(=O)Nc2cccc(C(F)(F)F)c2)n1
inactive: [1] -25.2% | [2] -3.55% | [3] -30% | [4] -0.25% | [5] -17.1% | [6] -21.1%

N#CC(=Nc1cc(Cl)cc(Cl)c1)C1=C(O)c2ccccc2C1=O
inactive: [1] 5.75% | [2] 0.6% | [3] 30.1% | [4] 14.1% | [5] 35.9% | [6] 11%

CCSc1nnc2c(-c3ccccc3)n[nH]c2n1
inactive: [1] -0.75% | [2] -0.05% | [3] -21.8% | [4] -25.9% | [5] -27.6% | [6] -12.1%

NC(=O)c1ncccc1C(=O)O
inactive: [1] -9.2% | [2] -9.65% | [3] -18.6% | [4] 2.3% | [5] -13.6% | [6] -12.2%
